Screens deposited in PubChem by Broad Institute.
T cruzi growth-1: T. cruzi intracellular proliferation inhibitors, primary screen, cell-based, beta-gal Tulahuen parasites, NIH3T3 host, luminescence; T. cruzi beta-gal in NIH3T3, GalScreen luminescence, 90 h; inhibition, % at 8.34 µM; 77,000 tested, 5.9% active; AID 624255, 2012;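 active means mean inhibition above about 93%, with at least 55% of replicates each passing it, limit read from the data, passing the limit was not always enough; inconclusive means only one of those two conditions holds; inactive means neither condition holds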
Pf Dd2 growth: P. falciparum Dd2 growth inhibitors, primary screen, SYBR Green fluorescence, single dose replicates. 72 h; stronger effect = lower value. activity change, % at 10 µM. 94,000 tested, 2.3% active. AID 1159554, 2015; in the data active means activity change below about -80%; inconclusive means no clear call, values can overlap the other calls
C diff growth: C. difficile growth inhibitors, primary screen, HTS; Clostridium difficile clinical isolate growth, OD600, 24 h; stronger effect = lower value; growth activity, negative = inhibition, % at 16 µg/mL (by protocol); 86,000 tested, 0.25% active; AID 1259249, 2017;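 active means mean growth activity at or below -80% and every replicate also at or below -80%; inconclusive means mean at or below -80% but some replicate above -80%; inactive means mean growth activity above -80%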
T cruzi growth-2: T. cruzi intracellular proliferation inhibitors, confirmation, cell-based, NIH3T3 host, beta-gal parasite, luminescence, cherry-pick; shares compounds with T cruzi growth-1; T. cruzi beta-gal in NIH3T3, GalScreen luminescence, 90 h; inhibition, % at 8.35 µM; 5,600 tested, 72% active; AID 651739, 2012;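 active means mean replicate inhibition above about 95% and at least 55% of replicates individually reaching it, limit read from the data; inconclusive means only one of the two criteria is met; inactive means neither criterion is met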
T cruzi growth-3: inhibitors of intracellular T. cruzi replication, confirmation, NIH3T3 host cells, beta-gal parasites, cherry-pick, set 2 | 5,600 tested, 21% active | inhibition, % at 2.09 µM | shares compounds with T cruzi growth-1 | T. cruzi beta-gal in NIH3T3, GalScreen luminescence, 90 h;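 active means mean inhibition above about 95%, with at least 55% of replicates also reaching it, limit read from the data; inconclusive means meets just one of the two conditions; inactive means meets neither condition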
NIH3T3 tox: cytotoxicity in mouse NIH/3T3 fibroblasts, confirmation, cytotoxicity control for T. cruzi proliferation inhibitor project, cell-based, cherry-pick, single point; shares compounds with T cruzi growth-1; NIH/3T3 viability, CellTiter-Glo ATP luminescence, 90 h; cytotoxicity (signal decrease), % at 8.35 µM; 5,600 tested, 14% active;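 active means mean signal decrease across replicates above about 35% based on untreated-well scatter, with enough replicates individually passing, limit read from the data; inconclusive means no rule stated though some were filed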
3T3 cytotox 2: NIH/3T3 fibroblast cytotoxicity, confirmation, cytotoxicity control, cell-based, cherry-pick, single point, set 2; inhibition, % at 24.9 µM; shares compounds with T cruzi growth-1; 5,600 tested, 56% active; NIH/3T3 viability, CellTiter-Glo ATP luminescence, 90 h;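 active means mean loss of cell viability signal at or above a set limit, and enough replicates individually reaching it; inconclusive means meets only the mean limit or only the replicate share; inactive means meets neither condition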
Of the large screens only hits and unclear results are named; the others gave an inactive call (follow-up assays come after a bar, where shown). The list is not random: actives were taken first. Their share in the collection is about 6.7%.

C[C@H](CO)N1C[C@H](C)[C@H](CN(C)Cc2ccc(C(=O)Nc3ccccc3N)cc2)Oc2ccc(NC(=O)Cn3cnnn3)cc2CC1=O	none (no result: T cruzi growth-1)
C[C@@H]1CN([C@H](C)CO)C(=O)c2cc(NC(=O)Nc3ccc(C(F)(F)F)cc3)ccc2O[C@@H](C)CCCCO[C@@H]1CN(C)S(=O)(=O)c1ccc(F)cc1	none (no result: C diff growth)
Cc1ccccc1S(=O)(=O)N1[C@@H](C#N)[C@H](c2ccc(-c3ccccc3)cc2)[C@@H]1CO	T cruzi growth-1 102 | T cruzi growth-2 inactive | T cruzi growth-3 inactive | NIH3T3 tox inactive | 3T3 cytotox 2 inactive
O=C(C[C@H]1CC[C@H]2[C@@H](COC[C@H](O)CN2C(=O)Nc2cccc(F)c2)O1)NCc1ccccc1Cl	none (no result: T cruzi growth-1)
C[C@@H]1CCCCO[C@@H](CN(C)C(=O)C2CCCCC2)[C@@H](C)CN([C@@H](C)CO)C(=O)c2cc(N(C)C)ccc2O1	none
C/C=C/c1ccc([C@H]2[C@@H](CO)N(C(=O)Cc3cccnc3)[C@H]2CNC(C)=O)cc1	none
COc1ccc(S(=O)(=O)N(C)C[C@H]2OCCCC[C@H](C)Oc3ccc(NC(=O)c4ccncc4)cc3C(=O)N([C@H](C)CO)C[C@@H]2C)cc1	none
COCC#Cc1ccc([C@H]2[C@@H](CO)N3CCCCN(C(=O)Nc4cc(F)ccc4F)C[C@@H]23)cc1	none
C[C@@H]1CN([C@H](C)CO)C(=O)Cc2cc(NC(=O)Cn3cnnn3)ccc2O[C@H]1CN(C)S(=O)(=O)c1cn(C)cn1	none
CC(C)(O)C#Cc1ccc([C@H]2[C@@H](CO)N3CCCCN(C(=O)c4cccc(F)c4)C[C@H]23)cc1	T cruzi growth-1 110 | T cruzi growth-2 inactive | T cruzi growth-3 inactive | NIH3T3 tox inactive | 3T3 cytotox 2 inactive
CNC[C@H]1Oc2c(NC(=O)Nc3ccc(C(F)(F)F)cc3)cccc2C(=O)N([C@@H](C)CO)C[C@@H]1C	none
C[C@@H]1CCCCO[C@H](CN(C)Cc2ccncc2)[C@H](C)CN([C@@H](C)CO)C(=O)c2cc(NS(=O)(=O)c3cccs3)ccc2O1	none
COc1ccc(S(=O)(=O)N(C)C[C@@H]2OCCCC[C@@H](C)Oc3ccc(NS(=O)(=O)c4ccc(F)cc4)cc3C(=O)N([C@H](C)CO)C[C@H]2C)cc1	T cruzi growth-1 101 | T cruzi growth-2 111 | T cruzi growth-3 inactive | NIH3T3 tox inactive | 3T3 cytotox 2 inactive
O=C(c1cccc(F)c1)N1CC[C@@H]2[C@H]1c1cc(-c3ccccc3F)ccc1N[C@@H]2CO	none
C[C@@H]1CN([C@H](C)CO)C(=O)c2cccc(NC(=O)c3ccncc3)c2O[C@@H]1CN(C)C(=O)NC1CCCCC1	none
C[C@H](CO)N1C[C@H](C)[C@@H](CN(C)C)Oc2cc(-c3ccccc3)ccc2S1(=O)=O	none (no result: T cruzi growth-1)
C[C@@H]1CCCCO[C@@H](CN(C)S(=O)(=O)c2ccc(F)cc2)[C@@H](C)CN([C@H](C)CO)C(=O)c2cc(NC(=O)Nc3ccc(C(F)(F)F)cc3)ccc2O1	T cruzi growth-1 104, Pf Dd2 growth -82 (no result: C diff growth) | T cruzi growth-2 111 | T cruzi growth-3 106 | NIH3T3 tox inconclusive | 3T3 cytotox 2 62
COc1ccc(S(=O)(=O)N2CC[C@@H]3[C@H]2c2cc(-c4cccc(C#N)c4)ccc2N[C@@H]3CO)cc1	none
C[C@H](CO)N1C[C@H](C)[C@@H](CN(C)S(=O)(=O)c2ccc(F)cc2)OCCCC[C@H](C)Oc2ccc(NC(=O)Nc3ccc(C(F)(F)F)cc3)cc2C1=O	none (no result: C diff growth)
C[C@H](CO)N1C[C@H](C)[C@@H](CN(C)Cc2cccnc2)Oc2cc(C3=CCCCC3)ccc2S1(=O)=O	none (no result: T cruzi growth-1)
C/C=C/c1ccc([C@@H]2[C@@H](CO)N(c3nc(CC)cs3)[C@@H]2CNC(C)C)cc1	none
O=C(NCC[C@H]1CC[C@@H](NS(=O)(=O)c2cccc(F)c2)[C@@H](CO)O1)C1CC1	none (no result: C diff growth)
Cc1ccc(S(=O)(=O)N2C[C@@H](O)COC[C@H]3O[C@@H](CC(=O)N[C@@H]4CCN(Cc5ccccc5)C4)CC[C@@H]32)cc1	T cruzi growth-1 98 (no result: C diff growth) | T cruzi growth-2 inactive | T cruzi growth-3 inactive | NIH3T3 tox inactive | 3T3 cytotox 2 inactive
COc1ccc(S(=O)(=O)Nc2ccc3c(c2)C(=O)N([C@H](C)CO)C[C@H](C)[C@H](CN(C)C(=O)Nc2ccccc2)OCCCC[C@H](C)O3)cc1	T cruzi growth-1 99 | T cruzi growth-2 108 | T cruzi growth-3 inactive | NIH3T3 tox inactive | 3T3 cytotox 2 inactive
C[C@H](CO)N1C[C@H](C)[C@H](CN(C)S(=O)(=O)c2ccc(F)cc2)OCCCC[C@H](C)Oc2ccc(NC(=O)Nc3ccc(F)cc3)cc2C1=O	T cruzi growth-1 103 | T cruzi growth-2 103 | T cruzi growth-3 inactive | NIH3T3 tox inactive | 3T3 cytotox 2 45
C[C@H](CO)N1C[C@H](C)[C@@H](CN(C)C(=O)c2cc(Cl)cc(Cl)c2)OCc2ccccc2-c2ccccc2C1=O	none (no result: T cruzi growth-1)
O=C(C1CCC1)N1CCCCN2[C@H](CO)[C@H](c3ccc(C#CC4(O)CCCC4)cc3)[C@H]2C1	T cruzi growth-1 101 | T cruzi growth-2 inconclusive | T cruzi growth-3 inactive | NIH3T3 tox inactive | 3T3 cytotox 2 inactive
C[C@@H]1CCCCO[C@H](CN(C)C(=O)Nc2ccc(C(F)(F)F)cc2)[C@@H](C)CN([C@H](C)CO)C(=O)c2cc(NC(=O)NC3CCCCC3)ccc2O1	T cruzi growth-1 113 | T cruzi growth-2 108 | T cruzi growth-3 inactive | NIH3T3 tox inactive | 3T3 cytotox 2 inactive
C[C@@H]1CCCCO[C@H](CN(C)C(=O)C2CCCCC2)[C@H](C)CN([C@@H](C)CO)C(=O)c2cc(NS(C)(=O)=O)ccc2O1	T cruzi growth-1 100 | T cruzi growth-2 inactive | T cruzi growth-3 inactive | NIH3T3 tox inactive | 3T3 cytotox 2 inactive
CCCN1C[C@H](C)[C@H](OC)CN(C)C(=O)c2cc(NC(=O)COC)ccc2OC[C@H]1C	none
C[C@@H]1CN([C@@H](C)CO)S(=O)(=O)c2ccc(-c3cccc(F)c3)cc2O[C@H]1CN(C)C(=O)c1cccc(F)c1	T cruzi growth-1 100 | T cruzi growth-2 98 | T cruzi growth-3 inactive | NIH3T3 tox 53 | 3T3 cytotox 2 40
CC(C)NC(=O)Nc1ccc2c(c1)C(=O)N([C@H](C)CO)C[C@@H](C)[C@@H](CN(C)Cc1ccc3c(c1)OCO3)OCCCC[C@@H](C)O2	none
CC(C)(O)C#Cc1ccc([C@@H]2[C@H](CO)N3CCCCN(C(=O)c4ccc(F)cc4)C[C@@H]23)cc1	none
OC[C@@H]1[C@@H](c2ccc(/C=C/c3ccccc3)cc2)[C@@H]2CN(Cc3cccnc3)CCCCN12	T cruzi growth-1 inconclusive | T cruzi growth-2 104.0 | T cruzi growth-3 inactive | NIH3T3 tox 45.9 | 3T3 cytotox 2 103.3
